Experimental data reported in PubChem BioAssay (NCATS).
Records with an inconclusive call do not appear. Activity calls are given as the source filed them. Calls follow the shape of the dose curve; as a rule, active = well fitted curve in the direction sought with a large enough effect; inconclusive = small, poorly fitted or top-dose-only effect, or another doubt; inactive = no such curve, though single readings can be large; an effect the other way counts as inactive or inconclusive.

Columns and labels:
HACAT = test: qHTS assay to identify novel small-molecules to repurpose for Merkel cell carcinoma treatment (AID 1296009); conditions: MCC and control cell lines, CellTiter-Glo viability, 72 h; at 44.8 µM (top of the series) unless noted; also: nearly all actives have a fitted effect of over 60% in size; also: potency is read from the fitted curve at half-maximal effect
Method in brief: (§1)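 After compound transfer in DMSO, plates were kept 72 hr at 37 degree celsius. Luminescent ATP signal from CellTiter-Glo served as viability measure, normalized against DMSO and no-cell controls.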

MCC-13 = test: as above; conditions: MCC and control cell lines, CellTiter-Glo viability, 72 h; series mostly up to 46 µM
Method in brief: as §1

MCC-26 = test: as above; conditions: MCC and control cell lines, CellTiter-Glo viability, 72 h; series mostly up to 46 µM
Method in brief: as §1

MKL-1 = test: as above; conditions: MCC and control cell lines, CellTiter-Glo viability, 72 h; series mostly up to 46 µM
Method in brief: as §1

MKL-2 = test: as above; conditions: MCC and control cell lines, CellTiter-Glo viability, 72 h; series mostly up to 46 µM
Method in brief: as §1

NIH3T3 [1] = test: as above; conditions: MCC and control cell lines, CellTiter-Glo viability, 72 h; at 44.8 µM (top of the series) unless noted
Method in brief: as §1

UISO = test: as above; conditions: MCC and control cell lines, CellTiter-Glo viability, 72 h; series mostly up to 46 µM
Method in brief: as §1

WaGa = test: as above; conditions: MCC and control cell lines, CellTiter-Glo viability, 72 h; series mostly up to 46 µM
Method in brief: as §1

C33A = test: Primary qHTS to identify gynecologic anti-cancer compounds using libraries of approved drugs and bioactive compounds (AID 1345084); conditions: Gynecologic cancer cell panel viability, ATPlite luminescence, 48 h; series mostly up to 57.5 µM; also: nearly all actives have a fitted effect of over 55% in size; also: potency is read from the fitted curve at half-maximal effect
Method in brief: (§2)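 Five-point cytotoxicity, 48 h drug exposure at 37 C, 5% CO2, on cells seeded 16 h beforehand. ATP content read by ATPlite luminescence.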

CAOV3 = test: as above; conditions: Gynecologic cancer cell panel viability, ATPlite luminescence, 48 h; series mostly up to 57.5 µM
Method in brief: as §2

CASKI = test: as above; conditions: Gynecologic cancer cell panel viability, ATPlite luminescence, 48 h; series mostly up to 57.5 µM
Method in brief: as §2

Es-2 = test: as above; conditions: Gynecologic cancer cell panel viability, ATPlite luminescence, 48 h; series mostly up to 57.5 µM
Method in brief: as §2

HeLa = test: as above; conditions: Gynecologic cancer cell panel viability, ATPlite luminescence, 48 h; series mostly up to 57.5 µM
Method in brief: as §2

Hek293T [2] = test: as above; conditions: Gynecologic cancer cell panel viability, ATPlite luminescence, 48 h, control line for the selectivity index; series mostly up to 57.5 µM
Method in brief: as §2

JEG-3 = test: as above; conditions: Gynecologic cancer cell panel viability, ATPlite luminescence, 48 h; series mostly up to 57.5 µM
Method in brief: as §2

OV90 = test: as above; conditions: Gynecologic cancer cell panel viability, ATPlite luminescence, 48 h; series mostly up to 57.5 µM
Method in brief: as §2

PA-1 = test: as above; conditions: Gynecologic cancer cell panel viability, ATPlite luminescence, 48 h; series mostly up to 57.5 µM
Method in brief: as §2

SKOV3 = test: as above; conditions: Gynecologic cancer cell panel viability, ATPlite luminescence, 48 h; series mostly up to 57.5 µM
Method in brief: as §2

NIH3T3 [3] = test: Cytotoxic Profiling of Annotated Libraries Using Quantitative High-Throughput Screening (AID 1296008); conditions: Five cell lines viability, CellTiter-Glo ATP luminescence, 48-72 h; max response: stronger effect = lower value; also: nearly all actives have a fitted effect of over 60% in size
Method in brief: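 Cytotoxicity was measured as CellTiter-Glo ATP luminescence, read after 10 min at room temperature. Compound treatment of the cells lasted 48 or 72 hr at 37 degrees Celsius in a qHTS format.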

HEK293T [4] = test: qHTS assay to identify novel small-molecules to repurpose for Merkel cell carcinoma treatment (AID 1296009); conditions: MCC and control cell lines, CellTiter-Glo viability, 72 h; at 44.8 µM (top of the series) unless noted; also: nearly all actives have a fitted effect of over 60% in size; also: potency is read from the fitted curve at half-maximal effect
Method in brief: as §1
% is scaled to controls: 0 for no effect and ±100 for the full control effect.

N[C@@H](CCC(=O)N[C@@H](CS)C(=O)NCC(=O)O)C(=O)O
inactive: outcome (HACAT) inactive [at 17.4 µM] | Potency (MCC-13) | Potency (MCC-26) | Potency (MKL-1) | Potency (MKL-2) | outcome (NIH3T3 [1]) inactive [at 17.4 µM] | Potency (UISO) | Potency (WaGa) | Potency (C33A) | Potency (CAOV3) | Potency (CASKI) | Potency (Es-2) | Potency (HeLa) | Potency (Hek293T [2]) | Potency (JEG-3) | Potency (OV90) | Potency (PA-1) | Potency (SKOV3)

CCOc1ccc(Cc2nccc3cc(OCC)c(OCC)cc23)cc1OCC
active: Potency (MKL-2) 16.8 µM | Potency (OV90) 7.08 µM | Potency (SKOV3) 2.24 µM
inactive: max response (NIH3T3 [3]) -24.3% | Potency (CAOV3) | Potency (HeLa) | Potency (JEG-3)

CCN(CC)C(=O)/C(C#N)=C/c1cc(O)c(O)c([N+](=O)[O-])c1
inactive: Potency (MCC-13) | Potency (C33A) | Potency (CAOV3) | Potency (CASKI) | Potency (Es-2) | Potency (HeLa) | Potency (Hek293T [2]) | Potency (JEG-3) | Potency (SKOV3)

OC[C@@H](O)[C@@H](O[C@@H]1O[C@H](CO)[C@H](O)[C@H](O)[C@H]1O)[C@H](O)[C@@H](O)CO
inactive: Potency (MCC-13) | Potency (MCC-26) | Potency (MKL-1) | Potency (MKL-2) | Potency (UISO) | Potency (WaGa) | Potency (C33A) | Potency (CAOV3) | Potency (CASKI) | Potency (Es-2) | Potency (HeLa) | Potency (Hek293T [2]) | Potency (JEG-3) | Potency (OV90) | Potency (PA-1) | Potency (SKOV3)

CN(C/C=C/c1ccccc1)Cc1cccc2ccccc12
inactive: Potency (MCC-13) | Potency (MCC-26) | Potency (MKL-1) | Potency (MKL-2) | Potency (WaGa) | Potency (C33A) | Potency (CAOV3) | Potency (CASKI) | Potency (Es-2) | Potency (HeLa) | Potency (JEG-3) | Potency (OV90) | Potency (PA-1)

CNCC[C@@H](Oc1ccccc1C)c1ccccc1
inactive: Potency (MCC-13) | Potency (MCC-26) | Potency (MKL-1) | Potency (MKL-2) | Potency (UISO) | Potency (WaGa) | Potency (C33A) | Potency (CAOV3) | Potency (CASKI) | Potency (HeLa) | Potency (Hek293T [2]) | Potency (JEG-3) | Potency (OV90) | Potency (PA-1)

NC(=NCCCCCCN=C(N)/N=C(\N)Nc1ccc(Cl)cc1)/N=C(\N)Nc1ccc(Cl)cc1
active: Potency (MCC-13) 26.6 µM | Potency (MKL-1) 6.68 µM | Potency (MKL-2) 2.99 µM | Potency (UISO) 9.44 µM | Potency (WaGa) 8.41 µM | Potency (PA-1) 15.8 µM
inactive: Potency (CASKI) | Potency (Es-2) | Potency (JEG-3)

CCN(CC)C(=O)N1CCN(C)CC1
inactive: Potency (MCC-13) | Potency (MCC-26) | Potency (MKL-1) | Potency (MKL-2) | Potency (UISO) | Potency (WaGa) | Potency (C33A) | Potency (CAOV3) | Potency (CASKI) | Potency (Es-2) | Potency (HeLa) | Potency (Hek293T [2]) | Potency (JEG-3) | Potency (OV90) | Potency (PA-1) | Potency (SKOV3)

CCCCOc1cc(C(=O)NCCN(CC)CC)c2ccccc2n1
inactive: Potency (MCC-13) | Potency (MCC-26) | Potency (MKL-1) | Potency (C33A) | Potency (CASKI) | Potency (Hek293T [2]) | Potency (JEG-3)

Cc1cccc(C)c1NC(=O)CN1CCN(CCCC(c2ccc(F)cc2)c2ccc(F)cc2)CC1
inactive: Potency (MCC-13) | Potency (MCC-26) | Potency (MKL-1) | Potency (UISO) | Potency (WaGa) | Potency (CASKI) | Potency (Es-2) | Potency (Hek293T [2]) | Potency (JEG-3)

CC(C)N=C(N)/N=C(\N)Nc1ccc(Cl)cc1
active: Potency (SKOV3) 28.2 µM
inactive: Potency (MCC-13) | Potency (MKL-1) | Potency (HeLa) | Potency (Hek293T [2]) | Potency (JEG-3) | Potency (OV90) | Potency (PA-1)

C#C[C@]1(O)CC[C@H]2[C@@H]3CCc4cc(OC5CCCC5)ccc4[C@H]3CC[C@@]21C
active: Potency (OV90) 20 µM
inactive: Potency (MCC-13) | Potency (MCC-26) | Potency (C33A) | Potency (CAOV3) | Potency (CASKI) | Potency (Es-2) | Potency (HeLa) | Potency (Hek293T [2]) | Potency (JEG-3)

NC(=O)CC[C@@H]1NC(=O)[C@H](Cc2ccccc2)NC(=O)[C@H](Cc2ccc(O)cc2)NC(=O)CCSSC[C@@H](C(=O)N2CCC[C@H]2C(=O)N[C@@H](CCCN=C(N)N)C(=O)NCC(N)=O)NC(=O)[C@H](CC(N)=O)NC1=O
inactive: Potency (MCC-13) | Potency (MCC-26) | Potency (MKL-1) | Potency (MKL-2) | outcome (NIH3T3 [1]) | Potency (UISO) | Potency (WaGa) | Potency (C33A) | Potency (CAOV3) | Potency (CASKI) | Potency (Es-2) | Potency (HeLa) | Potency (Hek293T [2]) | Potency (JEG-3) | Potency (OV90) | Potency (PA-1) | Potency (SKOV3)

COC1=CC(=O)C[C@@H](C)[C@]12Oc1c(Cl)c(OC)cc(OC)c1C2=O
inactive: Potency (MCC-13) | Potency (MCC-26) | Potency (MKL-2) | Potency (C33A) | Potency (CAOV3) | Potency (CASKI) | Potency (Es-2) | Potency (HeLa) | Potency (Hek293T [2]) | Potency (JEG-3) | Potency (OV90) | Potency (SKOV3)

CCCCCCC[N+](CC)(CC)CCCCc1ccc(Cl)cc1
active: Potency (MKL-1) 0.596 µM | Potency (MKL-2) 0.237 µM | Potency (UISO) 4.73 µM | Potency (WaGa) 0.668 µM | Potency (CAOV3) 11.2 µM | Potency (CASKI) 10 µM | Potency (OV90) 10 µM | Potency (PA-1) 4.47 µM
inactive: Potency (MCC-13) | Potency (MCC-26)

CC[C@@H](CO)NCCN[C@@H](CC)CO
inactive: outcome (HEK293T [4]) | Potency (MCC-13) | Potency (MKL-1) | Potency (MKL-2) | outcome (NIH3T3 [1]) | Potency (UISO) | Potency (WaGa) | Potency (C33A) | Potency (CAOV3) | Potency (CASKI) | Potency (Es-2) | Potency (HeLa) | Potency (Hek293T [2]) | Potency (JEG-3) | Potency (OV90) | Potency (PA-1) | Potency (SKOV3)
